Source: PubChem (National Center for Advancing Translational Sciences (NCATS))
Many of the other results were omitted from the sample, so hits are more common in it than they were.
Pf Dd2 growth – blocks in vitro growth of P. falciparum Dd2; P. falciparum Dd2 growth, SYBR Green, 72 h; Potency, µM (series often up to 28.9 µM), without a hit: at the top dose activity, negative = inhibition, usual class: inhibitors; 4.3% of 120,000 active; active = well fitted inhibition curve with a large enough effect;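 also: plate controls were DMSO vehicle for no effect and reference drug for full effect; nearly all actives have a fitted effect of over 65% in size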
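Infected erythrocytes (Dd2, 0.3% parasitemia, 2.5% hematocrit final) are added to compound in RPMI-1640/Albumax II medium, grown 72 h at 37C in low oxygen, then lysed with saponin/Triton-X containing SYBR Green and read by fluorescence.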
* marks the source's active call; other numbers are inactive results; i = inactive; ! = repeats disagree; [ ] = dose if it differs, or a comment. Potency is read from the fitted curve at half-maximal effect.

SMILES	Pf Dd2 growth
CC(=O)N1CC2(CCN(Cc3cccc(C(N)=O)c3)C2)Cc2ccccc21 (centres undefined)	-18.5%
CC(=O)N1C[C@@H](C(=O)NCc2ccc(F)c(Cl)c2)[C@H](c2nc(C)no2)C1	-11.6%
CS(=O)(=O)NC1CCN(c2nc(-c3cccnc3)nc3c2CNC3)CC1	3.9%
Cn1nccc1C(=O)N1CCCN(S(=O)(=O)c2ccccc2)CCC(=O)NCC1	5.6%
Cc1ccc(NC(=O)CSc2cn(CC(=O)N3CCCCCC3)c3ccccc23)cc1	-2.3%
CC1(c2ccccc2)N(Cc2ccccc2C#N)C(=O)OC12CCN(c1ccncc1)CC2 (centres undefined)	11.2µM*
COc1cc(C(=O)NC2CCCc3c2[nH]c2c(Cl)cccc32)cc(OC)c1OC (centres undefined)	1µM*
COc1cccc(CC(=O)N2CCN(c3cc(C(F)(F)F)ncn3)CC2)c1	i
CN(CCc1ccccn1)[C@H]1[C@@H]2OC[C@@H](O2)[C@@H](NCc2ccc3c(c2)OCO3)[C@@H]1O	-9.2%[44.1 µM]
CCN(C(=O)CCc1nc(-c2ccc(C)cc2)no1)c1cc(C)ccc1C	-15.4%
Cc1oc(-c2ccc(C(=O)Nc3cccc(C(F)(F)F)c3)cc2)nc1CSc1ccccc1	11.2µM*
CCOc1ccc(C(=O)N2CCC3(CC2)N(C)C(=O)CS3(=O)=O)cc1	19.1%
CC(C)c1nc2c(c(-c3ccc(O)cc3)n1)CN(Cc1ccccn1)CC2	i
COc1ccc(NC(=O)c2c(OC)cc(=O)n3c2CCCC3)cc1OC	i
CN1CCN(CC(=O)N2CCCC(c3ccc(Cl)cc3)C2)C1=O (centres undefined)	4.5%
COCC1CCN(C(=O)COc2ccc(NC(=O)C3CC3)cn2)CC1	-0.7%
Cc1ccc(S(=O)(=O)Nc2nc3n(n2)C(c2ccccc2Cl)C=C(c2ccccc2)N3)cc1 (centres undefined)	-1.8%
COCCC(=O)N1CCC(N2C(=O)C3(CCCCC3)C2c2ccccc2)CC1 (centres undefined)	-28.3%
COc1ccccc1-c1cc(C(=O)N2CCCC2)nn2cccc12	0.1%
COCCn1c(CN2C(=O)CCc3ccccc32)nnc1C1CC(N)C1 (centres undefined)	-2.0%
COc1ccc(CNC(=O)C(=O)Nc2ccc(OC)cc2OC)cc1	5.62µM*
Cc1ccccc1Cn1c(SCc2ccc(C(=O)NCCc3ccccc3)cc2)nc2ccncc21	7.08µM*
CCC(=O)N1CCc2cc(Br)cc(S(=O)(=O)CCC(=O)Nc3ccc(C)c(F)c3)c21	5.01µM*
COc1ccc(C2(C(=O)NCC(=O)N3CCCCCNC(=O)CC3c3ccccc3)CC2)cc1 (centres undefined)	-1.7%
Cc1ccc(NC(=O)N2CC(C(=O)N(C)C)C3(CCOCC3)C2)cc1Cl (centres undefined)	-17.4%
SMILES	Pf Dd2 growth
Cc1n[nH]c(C)c1CCC(=O)Nc1ccc2c(c1)C(=O)N1CCC[C@H]1C(=O)N2	2.7%
O=C(c1cnccn1)N1CCCCCCn2c(nnc2-c2ccc(F)cc2)CC1	-2.7%
CC(C)c1nc2c(c(-c3ccc(O)cc3)n1)CN(CC1CCCCC1)CC2	3.55µM*
Cc1ccccc1CN1Cc2nc(-c3ccsc3)ccc2OCC1=O	-0.7%[44.1 µM]
COc1ccc(CC(=O)N2CCCCC23Cc2ccccc2NC3=O)cc1 (centres undefined)	-4.5%
CN(CC1CCOC1)C(=O)Nc1ccc(Cl)cc1F (centres undefined)	16.0%[5.79 µM]
CS(=O)(=O)N1CCCC(C(=O)Nc2ccc(F)cc2F)CCNC(=O)CC1 (centres undefined)	8.4%
COc1ccc(-c2cc(N3CCC(NC(=O)c4cccnc4)C3)n[nH]2)cc1 (centres undefined)	-1.0%
CC(C)CCN1CCC(O)(c2csc(CN3CC[C@@H](O)C3)n2)CC1	-16.0%[44.1 µM]
Cc1cccc(NC(=O)Cn2cccc2-c2nc(-c3ccc(F)cc3)no2)c1C	-14.5%
CN(C)c1nc(-c2ccccc2)nc2c1CCN(C(=O)c1ccncc1)C2	-7.4%
C[C@]1(CO)[C@H]2Cc3sc(-c4ccsc4)nc3[C@@H](CC(=O)NCc3ccco3)[C@]2(C)CC[C@H]1O	-23.5%
COc1cc(=O)n2c(c1C(=O)Nc1ccc(F)c(F)c1)CCCC2	20.7%
COc1cccc(CC(=O)N2CC(C(=O)NCCc3ccncc3)C3(CCOCC3)C2)c1 (centres undefined)	-14.1%
CCN1c2cc(C(=O)Nc3ccc(Cl)c(C)c3)ccc2C(=O)N2CCCCCC21 (centres undefined)	6.31µM*
c1ccc(-c2cc3c(cn2)CN(Cc2ccc4[nH]ccc4c2)CCN3)cc1	6.31µM*
CC(C)CCNC(=O)C1c2ccccc2C(=O)N(Cc2ccccc2)C12CCCC2 (centres undefined)	-15.6%
C=Cc1cccc(CN2CCC(CNC(=O)C3CCNCC3)C2)c1 (centres undefined)	-6.8%
Cc1cnc(C(=O)NC2C[C@H]3CC[C@@H](C2)N3C(=O)Cc2c(C)noc2C)cn1 (some centres undefined)	5.0%
